Values joined by “and” are separate entries in the source; they are usually repeats but may differ in a detail not shown here. Equal entries are not always repeated. This is part of a sample that, as a whole, favours compounds with a hit. Of some 83,000 tested, about 20% had one in any assay.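 Single-dose data. Exposure time 48 hours. Values below 10 considered active.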 Active and inactive are the calls of the source.
Columns and labels:
Assay in all cases: NCI-60 one-dose screen, 48 h (100 = growth as untreated, 0 = no growth, -100 = all killed)
Details in all cases: 10 µM unless noted
HCT-15 colon = system: HCT-15 colon
HT29 colon = system: HT29 colon
SNB-75 CNS = system: SNB-75 CNS
SNB-19 CNS = system: SNB-19 CNS
U251 CNS = system: U251 CNS
PC-3 prostate = system: PC-3 prostate
UACC-62 melanoma = system: UACC-62 melanoma
LOX IMVI melanoma = system: LOX IMVI melanoma
SK-MEL-28 melanoma = system: SK-MEL-28 melanoma
SK-MEL-5 melanoma = system: SK-MEL-5 melanoma

Measured: growth

NC1CN2CCC1CC2 (stereo not drawn)
inactive: HCT-15 colon 99.3% | HT29 colon 99.8% | SNB-75 CNS 73.9% | SNB-19 CNS 101% | U251 CNS 103% | PC-3 prostate 90.7% | UACC-62 melanoma 90.4% | LOX IMVI melanoma 97.2% | SK-MEL-28 melanoma 100%

C/C(=C\c1ccn(-c2ccc(N)c(C(F)(F)F)c2)n1)[C@@H]1C[C@@H]2O[C@]2(C)CCC[C@H](C)[C@H](O)[C@@H](C)C(=O)C(C)(C)[C@@H](O)CC(=O)O1
inactive: HCT-15 colon 20% | HT29 colon 13% | SNB-19 CNS 38% | U251 CNS 26.3% | PC-3 prostate 15.7% | UACC-62 melanoma 20.7% | LOX IMVI melanoma 26.2% | SK-MEL-28 melanoma 55.8%
active: SNB-75 CNS -2.27%

O=[P+](O)c1cccnc1
inactive: HCT-15 colon 106% | HT29 colon 93.7% | SNB-75 CNS 94.3% | SNB-19 CNS 106% | U251 CNS 99.6% | PC-3 prostate 96.7% | UACC-62 melanoma 103% | LOX IMVI melanoma 98.1% | SK-MEL-28 melanoma 106%

C[C@@]12CCCc3coc(c31)C(=O)c1cc3c(cc12)C(=O)C1=C(NCCS1(=O)=O)C3=O
active: HCT-15 colon 8.66% | HT29 colon -4.92% | SNB-75 CNS -87.5% | SNB-19 CNS -68.8% | U251 CNS -61% | PC-3 prostate -6.62% | UACC-62 melanoma -68% | LOX IMVI melanoma -42.7% | SK-MEL-28 melanoma -9.02%

Cc1cc(C(C)(C)C)ccc1O
inactive: HCT-15 colon 109% | HT29 colon 106% | SNB-75 CNS 102% | SNB-19 CNS 111% | U251 CNS 94.2% | PC-3 prostate 93.6% | UACC-62 melanoma 109% | LOX IMVI melanoma 94.9% | SK-MEL-28 melanoma 110%

[N-]=[N+]=CC(=O)CCC(=O)C=[N+]=[N-]
inactive: HCT-15 colon 111% | HT29 colon 107% | SNB-75 CNS 96.6% | SNB-19 CNS 99.6% | U251 CNS 100% | PC-3 prostate 86% | UACC-62 melanoma 96.5% | LOX IMVI melanoma 94.9% | SK-MEL-28 melanoma 112%

CN(C)C(=S)SSC(=S)N(C)C
inactive: HCT-15 colon 93.9% and 113% | HT29 colon 61.1% and 92.2% | SNB-75 CNS 109% and 104% | SNB-19 CNS 98.7% and 98.8% | U251 CNS 81.2% and 75.7% | PC-3 prostate 75.5% and 91.1% | UACC-62 melanoma 97.4% and 96.2% | LOX IMVI melanoma 104% and 108% | SK-MEL-28 melanoma 116% and 114%

CC[C@H](C)[C@H](NC(=O)[C@H]1CCCCN1C)C(=O)N(C)[C@H](C[C@@H](OC(C)=O)c1nc(C(=O)NC23C4C5C2C2C3C4C52C(=O)OC)cs1)C(C)C (stereo partly drawn)
active: HCT-15 colon 9.18% | HT29 colon -5.46% | LOX IMVI melanoma 7.09%
inactive: SNB-75 CNS 22.9% | SNB-19 CNS 28.1% | U251 CNS 10.8% | PC-3 prostate 23.5% | UACC-62 melanoma 43.8% | SK-MEL-28 melanoma 59.1%

CCCC(C)SP(=S)(SC(C)CCC)SC(C)CCC (stereo not drawn)
inactive: HCT-15 colon 103% | HT29 colon 100% | SNB-75 CNS 106% | SNB-19 CNS 108% | U251 CNS 103% | PC-3 prostate 99.8% | UACC-62 melanoma 101% | LOX IMVI melanoma 93.6% | SK-MEL-28 melanoma 107%

Cc1ccc(P(=O)(O)O)cc1
inactive: HCT-15 colon 107% | HT29 colon 109% | SNB-75 CNS 107% | SNB-19 CNS 97.9% | U251 CNS 101% | PC-3 prostate 107% | UACC-62 melanoma 98.6% | LOX IMVI melanoma 104% | SK-MEL-28 melanoma 112%

CCCC[C@H]1C(=O)O[C@H](C)[C@H](NC(=O)c2cccc(NC=O)c2O)C(=O)O[C@@H](C)[C@@H]1OC(=O)CC(C)C
inactive: HCT-15 colon 39.9% | HT29 colon 49.5% | SNB-75 CNS 56.8% | SNB-19 CNS 44.4% | U251 CNS 42.9% | PC-3 prostate 32.9% | UACC-62 melanoma 34% | LOX IMVI melanoma 32.9% | SK-MEL-28 melanoma 83.9%

COC12CC3C4=CCOC5CC(=O)N6c7ccccc7C1(CCN2C4)C6C53 (stereo not drawn)
inactive: HCT-15 colon 103% | HT29 colon 100% | SNB-75 CNS 70.1% | SNB-19 CNS 116% | U251 CNS 93.2% | PC-3 prostate 105% | SK-MEL-5 melanoma 110% | UACC-62 melanoma 104% | LOX IMVI melanoma 96.9% | SK-MEL-28 melanoma 109%

O=C1CCCCC1CN1CCCCC1 (stereo not drawn)
inactive: HCT-15 colon 99.9% | HT29 colon 85.3% | SNB-75 CNS 109% | SNB-19 CNS 108% | U251 CNS 100% | PC-3 prostate 97.8% | UACC-62 melanoma 99.4% | LOX IMVI melanoma 95.4% | SK-MEL-28 melanoma 106%

O=[N+]([O-])c1cc(Br)c(O)c(Br)c1
inactive: HCT-15 colon 100% | HT29 colon 95.6% | SNB-75 CNS 102% | SNB-19 CNS 102% | U251 CNS 99.8% | PC-3 prostate 96.7% | UACC-62 melanoma 105% | LOX IMVI melanoma 101% | SK-MEL-28 melanoma 120%

CCCCOC(N)=O
inactive: HCT-15 colon 101% | HT29 colon 107% | SNB-75 CNS 88.6% | SNB-19 CNS 98% | U251 CNS 106% | PC-3 prostate 108% | SK-MEL-5 melanoma 99.6% | LOX IMVI melanoma 104% | SK-MEL-28 melanoma 112%

CCC1(CCSC#N)C(=O)NC(=O)NC1=O
inactive: HCT-15 colon 99.6% | HT29 colon 100% | SNB-75 CNS 97.1% | SNB-19 CNS 101% | U251 CNS 93.9% | PC-3 prostate 92.5% | SK-MEL-5 melanoma 100% | UACC-62 melanoma 104% | LOX IMVI melanoma 101% | SK-MEL-28 melanoma 110%

CC12CCC3C(CCC4CC(O)CCC43C)C1CCC2=O (stereo not drawn)
inactive: HCT-15 colon 91.4% | HT29 colon 102% | SNB-75 CNS 109% | SNB-19 CNS 112% | U251 CNS 95.9% | PC-3 prostate 99.6% | UACC-62 melanoma 98.9% | LOX IMVI melanoma 92% | SK-MEL-28 melanoma 189%

CCC(=O)C(CC(C)N1CCCCCC1)(c1ccccc1)c1ccccc1 (stereo not drawn)
inactive: HCT-15 colon 87.2% | HT29 colon 67.1% | SNB-75 CNS 115% | SNB-19 CNS 95.2% | U251 CNS 100% | PC-3 prostate 89.2% | UACC-62 melanoma 94.4% | LOX IMVI melanoma 103% | SK-MEL-28 melanoma 94.7%

CC(=O)c1cccc(S(=O)(=O)F)c1
inactive: HCT-15 colon 96.3% | HT29 colon 104% | SNB-75 CNS 117% | U251 CNS 100% | PC-3 prostate 79% | SK-MEL-5 melanoma 110% | UACC-62 melanoma 103% | LOX IMVI melanoma 90.1% | SK-MEL-28 melanoma 120%

O=C1NC(=O)C(=C/C=C/c2ccccc2)C(=O)N1
inactive: SNB-75 CNS 24.3% | SNB-19 CNS 53.8% | PC-3 prostate 27.7% | SK-MEL-5 melanoma 80.9%
active: HT29 colon -71.6% | U251 CNS 7.65% | UACC-62 melanoma -11.9% | LOX IMVI melanoma -64.4% | SK-MEL-28 melanoma -34.7%

CC1(C)N=C(N)N=C(N)N1c1ccc(CCC(=O)Nc2ccc(S(=O)(=O)F)cc2)cc1
active: HT29 colon 9.44%
inactive: HCT-15 colon 46.2% | SNB-75 CNS 51.8% | SNB-19 CNS 55% | PC-3 prostate 20.2% | SK-MEL-5 melanoma 34.8% | UACC-62 melanoma 26.2% | LOX IMVI melanoma 15.8% | SK-MEL-28 melanoma 52%

CC1(C)CN=C(NN=C(/C=C/c2ccc(C(F)(F)F)cc2)/C=C/c2ccc(C(F)(F)F)cc2)NC1
active: HCT-15 colon -72% | HT29 colon -83.2% | SNB-75 CNS -88.6% | UACC-62 melanoma -83.8% | SK-MEL-28 melanoma -90.9%
inactive: SNB-19 CNS 37.9% | PC-3 prostate 24.7%

C#Cc1cccc(Nc2nc(Cl)nc3cc(NC(=O)CF)ccc23)c1
inactive: HT29 colon 16.1% | SNB-75 CNS 61.2% | SNB-19 CNS 89% | U251 CNS 79.3% | PC-3 prostate 57.8% | SK-MEL-5 melanoma 37.3% | UACC-62 melanoma 72.9% | LOX IMVI melanoma 65.2% | SK-MEL-28 melanoma 73.2%

CCCCS(=O)(=O)Cl
inactive: HT29 colon 113% | SNB-75 CNS 93.5% | SNB-19 CNS 110% | U251 CNS 105% | PC-3 prostate 89.6% | SK-MEL-5 melanoma 98.2% | UACC-62 melanoma 106% | LOX IMVI melanoma 99.9% | SK-MEL-28 melanoma 107%

CN1CCC2(CC1)C(C#N)C(=O)NC(=O)C2C#N (stereo not drawn)
inactive: HCT-15 colon 98.4% | HT29 colon 118% | SNB-75 CNS 76.4% | SNB-19 CNS 99% | PC-3 prostate 101% | SK-MEL-5 melanoma 102% | UACC-62 melanoma 101% | LOX IMVI melanoma 100% | SK-MEL-28 melanoma 95.1%

COCC1OC2OC3C(COC)OC(OC4C(COC)OC(OC5C(COC)OC(OC6C(COC)OC(OC7C(COC)OC(OC8C(COC)OC(OC1C(O)C2O)C(O)C8O)C(O)C7O)C(O)C6O)C(O)C5O)C(O)C4O)C(O)C3O (stereo not drawn) (tested in a mixture with another compound)
inactive: HCT-15 colon 103% | HT29 colon 109% | SNB-75 CNS 86.1% | SNB-19 CNS 110% | U251 CNS 105% | SK-MEL-5 melanoma 103% | UACC-62 melanoma 107% | LOX IMVI melanoma 102% | SK-MEL-28 melanoma 112%

O=S(=O)(F)c1cccc(Cl)c1C[P+](c1ccccc1)(c1ccccc1)c1ccccc1
inactive: HCT-15 colon 91.7% | HT29 colon 96.7% | SNB-75 CNS 81.2% | SNB-19 CNS 100% | PC-3 prostate 85.4% | SK-MEL-5 melanoma 90.4% | UACC-62 melanoma 90.2% | LOX IMVI melanoma 101% | SK-MEL-28 melanoma 109%

O=S(=O)(c1ccc(O)cc1)c1ccccc1O
inactive: HCT-15 colon 108% | HT29 colon 112% | SNB-75 CNS 96.7% | SNB-19 CNS 104% | U251 CNS 107% | PC-3 prostate 89% | UACC-62 melanoma 98.2% | SK-MEL-28 melanoma 105%

O=[N+]([O-])c1ccc(CI)cc1
active: HCT-15 colon 8.86%
inactive: HT29 colon 47.8% | SNB-75 CNS 96.4% | SNB-19 CNS 106% | PC-3 prostate 95.6% | UACC-62 melanoma 79.6% | SK-MEL-28 melanoma 104%

Source: PubChem BioAssay (NCI)
